Measurements reported in the supplement of paper PMC4840960.
± gives the standard deviation of the averaged measurements.

test system: E18 rat cortical neuron-glia co-culture; experiment: fiber score / MBP score (myelination specific beyond OL differentiation) (ratio); higher = more myelination-specific MBP alignment; conditions: 1 µM; treatment time: 8 days (DIV5-DIV13)
Summary of the method: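 The measure is the ratio of fiber score to MBP score, where fiber score is continuous MBP fiber length per Olig2+ nucleus and MBP score is thresholded MBP area × intensity per Olig2+ nucleus. Primary E18 rat cortical co-cultures received library compounds at 1 or 5 µM in myelination medium from DIV5 to DIV13, then were fixed in 4 % paraformaldehyde and stained for MBP, Olig2 and DAPI before analysis of four 10X fields per well in duplicate wells.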

Row | SMILES | fiber score / MBP score
1 | C[C@]12CC[C@H](O)CC1=CC[C@@H]1[C@@H]2CC[C@@]2(C)[C@H]1CC[C@]2(C)O [Methandriol] | 0.712
2 | CNC1CC(c2ccc(Cl)c(Cl)c2)c2ccccc21 (stereo not drawn) [Indatraline] | 0.417
3 | C[C@]12C/C(=C/O)C(=O)C[C@@H]1CC[C@@H]1[C@@H]2CC[C@@]2(C)[C@H]1CC[C@]2(C)O [Oxymetholone] | 0.813
4 | COc1ccc2[nH]cc(CCN)c2c1 [5-Methoxytryptamine] | 0.779
5 | CC(C)N(CCC(C(N)=O)(c1ccccc1)c1ccccn1)C(C)C (stereo not drawn) [Disopyramide] | 0.453
6 | CN1C(=O)CN=C(c2ccccc2)c2cc([N+](=O)[O-])ccc21 [Nimetazepam] | 0.743
7 | CCOC(=O)C1(c2ccccc2)CCN(CCC(C#N)(c2ccccc2)c2ccccc2)CC1 [Diphenoxylate] | 0.738
8 | O=c1c2ccccc2[se]n1-c1ccccc1 [Ebselen] | 2.01
9 | c1cncc([C@@H]2CCCN2)c1 [Nornicotine] | 0.765
10 | CCCC(C)(COC(N)=O)COC(=O)NC(C)C (stereo not drawn) [Carisoprodol] | 0.713
11 | Oc1ccc2c3c1O[C@H]1[C@@H](O)CC[C@@]4(O)[C@@H](C2)N(CC2CCC2)CC[C@]314 [Nalbufina] | 0.796
12 | C[C@]12Cc3c[nH]nc3C[C@@H]1CC[C@@H]1[C@@H]2CC[C@@]2(C)[C@H]1CC[C@]2(C)O [Stanozolol] | 0.697
13 | NCCc1ccccn1 [2-(2-aminoethyl)pyridine] | 0.847
14 | Oc1cc(Cl)ccc1Oc1ccc(Cl)cc1Cl [Triclosan] | 1.18
15 | O=C1CN=C(c2ccccc2)c2cc([N+](=O)[O-])ccc2N1 [Nitrazepam] | 0.887
16 | COC(=O)N1CCN(C(=O)Cc2ccc(Cl)c(Cl)c2)C(CN2CCCC2)C1 (stereo not drawn) | 0.594
17 | CCOC(=O)c1cncn1[C@H](C)c1ccccc1 [Etomidate] | 0.772 ± 0.06
18 | C[C@]12CCC(=O)C=C1CC[C@@H]1[C@@H]2CC[C@@]2(C)[C@H]1CC[C@]2(C)O [Methyltestosterone] | 0.609
19 | CN1CC[C@]23c4c5ccc(O)c4O[C@H]2c2[nH]c4ccccc4c2C[C@@]3(O)[C@H]1C5 [Oxymorphindole] | 0.883
20 | CN(C)C(=O)Oc1ccc[n+](C)c1 [Pyridostigmine Bromide] | 0.691
21 | NC1=NC(=O)C(c2ccccc2)O1 (stereo not drawn) [Pemoline] | 0.628
22 | CCC(COC(=O)c1cc(OC)c(OC)c(OC)c1)(c1ccccc1)N(C)C (stereo not drawn) [Trimebutine] | 0.423
23 | COc1cc([C@@H]2c3cc4c(cc3[C@H](O)[C@H]3COC(=O)[C@H]23)OCO4)cc(OC)c1OC [Podophyllotoxin] | 0.393
24 | CN1CC[C@]23CCCC[C@H]2[C@H]1Cc1ccc(O)cc13 [Levorphanol] | 0.869
25 | CN1CC[C@]2(c3cccc(O)c3)Cc3nc4ccccc4cc3C[C@H]2C1 | 0.572
26 | N=C(NCc1ccc(Cl)cc1)SCCCc1c[nH]cn1 [Clobenpropit] | 0.723
27 | CN1C(=O)CN=C(c2ccccc2)c2cc(Cl)ccc21 [Diazepam] | 0.832
28 | C[C@H]1CCC[C@H](O)CCCCCc2cc(O)cc(O)c2C(=O)O1 [Zeranol] | 0.788
